Bioassay records deposited in PubChem by National Center for Advancing Translational Sciences (NCATS).
Shown are actives, neighbours in structure and some others; about 9.2% of the full set was active somewhere.
FLuc counter: counter-screen for miR-21 project: firefly luciferase inhibitors or activators. P08659. AID 588342. purified FLuc, Km substrates, luminescence inhibition. Potency, µM (doses to about 57.5 µM), actives largely listed as inhibitors. 360,000 compounds, 6.9% hits; further: nearly all actives have a fitted effect of over 55% in size
Target sequence (P08659 whole entry, looked up): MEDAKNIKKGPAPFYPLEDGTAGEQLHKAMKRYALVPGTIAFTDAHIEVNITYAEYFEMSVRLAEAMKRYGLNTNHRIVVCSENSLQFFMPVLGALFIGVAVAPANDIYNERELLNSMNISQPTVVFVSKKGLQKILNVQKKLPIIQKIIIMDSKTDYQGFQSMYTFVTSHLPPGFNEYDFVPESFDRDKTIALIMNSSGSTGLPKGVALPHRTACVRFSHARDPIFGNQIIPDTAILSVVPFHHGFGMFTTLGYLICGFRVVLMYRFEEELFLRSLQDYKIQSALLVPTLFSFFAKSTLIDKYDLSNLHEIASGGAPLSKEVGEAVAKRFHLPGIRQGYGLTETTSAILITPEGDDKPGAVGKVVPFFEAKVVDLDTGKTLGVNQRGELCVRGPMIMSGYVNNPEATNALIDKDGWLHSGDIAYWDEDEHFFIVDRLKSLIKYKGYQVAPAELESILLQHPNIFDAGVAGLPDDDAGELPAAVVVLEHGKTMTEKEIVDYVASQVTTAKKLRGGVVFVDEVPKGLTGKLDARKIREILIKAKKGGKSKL
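Purified P. pyralis luciferase, 10 nM final, with Km-level 10 uM D-luciferin and 10 uM ATP in 50 mM Tris acetate pH 7.5, 10 mM Mg acetate, 0.01% Tween-20, 0.05% BSA; 6-point qHTS titration about 60 µM downward; luminescence read.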
NPC1 prom act: activators of NPC1 promoter | AID 485313 | 320,000 compounds, 2.4% hits | Huh7 NPC1 promoter luciferase reporter, 24 h | Potency, µM (highest dose often 9.22 µM), hits mostly activators; further: nearly all actives have a fitted effect of over 60% in size
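Stably transfected Huh7 (NPC1 promoter→luciferase), 1500 cells/well in Opti-MEM + 10% FBS, 2 h settle, then compound 24 h at 37 °C. Luminescence after 10 min with Amplite reagent.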
Rab9 promoter act: activators of Rab9 promoter. Huh7 Rab9 promoter-luciferase reporter, luminescence, 24 h. Potency, µM (titrated, usually from 9.22 µM), actives largely listed as activators. 320,000 compounds, 2.8% hits. AID 485297; further: nearly all actives have a fitted effect of over 60% in size
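Huh7 reporter line, Rab9 promoter upstream of luciferase. Compound exposure 24 h at 37 °C in reduced-serum medium with 10% FBS. Read-out: luminescence.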
ELG1 genotox: induces genotoxicity in HEK293T cells with luciferase-tagged ELG1 | HEK293T ELG1-luciferase reporter, luminescence, 16 h | Potency, µM (top dose mostly 46 µM), usual class: activators | 330,000 compounds, 1.3% hits | AID 504466; further: nearly all actives have a fitted effect of over 60% in size
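HEK293T cells expressing luciferase-tagged ELG1 were exposed to compound or DMSO vehicle for 16 hr at 37 °C and 5% CO2. Luciferase activity was then measured with ONE-Glo after 30 min at room temperature.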
ELG1 DNA repair: ELG1-dependent DNA repair inhibition; Potency, µM (top dose mostly 46.1 µM), actives largely listed as inhibitors; HEK293T ELG1-luciferase reporter, luminescence, 16 h; DNA damage induced by 5-fluorouridine; 330,000 compounds, 2.3% hits; AID 504467; further: nearly all actives have a fitted effect of over 55% in size
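Cells (2,000 per well) received 5-fluorouridine plus test compound or DMSO and were incubated 16 hr at 37 °C, 5% CO2. Luciferase activity was read by luminescence 30 min after ONE-Glo addition; signal suppression marked inhibition of damage-induced ELG1 function.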
SMN2 splice up: enhancers of SMN2 splice variant expression; HEK293 SMN2-luciferase splicing reporter, luminescence, 30-36 h; Potency, µM (top dose mostly 46.1 µM), usual class: activators; 210,000 compounds, 2.8% hits; further: nearly all actives have a fitted effect of over 55% in size
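qHTS luciferase splicing reporter: luminescence rises when SMN2 exon 7 is included in transfected HEK293 cells. Compound exposure lasted 30-36 h at 37C, with 4.5 mM final sodium butyrate as control, followed by a ONE-Glo read.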
ELG1 FLuc counter: luciferase inhibition in cell-free luciferin readout for ELG1 hits; shares compounds with ELG1 DNA repair; cell-free firefly luciferase luminescence counter-screen, ViewLux; Potency, µM (doses to about 46.1 µM), hits mostly inhibitors; 350 compounds, 3% hits; AID 624247
ELG1 Luc conf: confirmation of human ELG1-dependent DNA repair inhibitors; shares compounds with ELG1 DNA repair; HEK293T ELG1-luciferase levels, luminescence; cells co-treated with 5-fluorouridine; Potency, µM (titrated, usually from 46.1 µM), most hits filed as inhibitors; 670 compounds, 68% hits; further: nearly all actives have a fitted effect of over 55% in size
ELG1-Luc MMS: inhibits ELG1-dependent repair under MMS stimulation in HEK293T cells; shares compounds with ELG1 DNA repair; HEK293T luciferase-tagged ELG1 level, MMS stimulated; Potency, µM (doses to about 46.1 µM), most hits filed as inhibitors; 670 compounds, 53% hits; AID 624249; further: nearly all actives have a fitted effect of over 60% in size
ELG1 5-FU: confirmation of ELG1 repair inhibitors: viability with 5FU. Potency, µM (highest dose often 46.1 µM), usual class: cytotoxic. shares compounds with ELG1 DNA repair. cell viability with 5-FU, ELG1-dependent repair. 670 tested, under 10 active;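 further: ELG1-luc HEK293T cells cotreated with 5-fluorouridine at 10 µM final; viability measured 16 h after compound addition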
ELG1 MMS viab: confirmation of ELG1 repair inhibitors: viability with MMS; shares compounds with ELG1 DNA repair; Cell viability with MMS, ELG1-dependent DNA repair; Potency, µM (titrated, usually from 46.1 µM), actives largely listed as cytotoxic; 670 compounds, 33% hits; AID 624251;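 further: ELG1-luc HEK293T cells co-treated with 10 µM MMS; viability read 16 h after compound addition; nearly all actives have a fitted effect of over 60% in size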
Cell viab unstim: affects unstimulated cell viability, ELG1 hit counter-screen. 900 compounds, 8% hits. shares compounds with ELG1 DNA repair. Potency, µM (series often up to 45.9 µM), actives largely listed as cytotoxic. cell viability counter-screen, unstimulated, luminescence;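 further: compound exposure lasted 16 hours before reading; nearly all actives have a fitted effect of over 55% in size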
FLuc enzyme: inhibits purified firefly luciferase, counter-screen for ELG1 hits | shares compounds with ELG1 DNA repair | AID 624253 | 350 compounds, 10% hits | Potency, µM (top dose mostly 57.5 µM), usual class: inhibitors | purified firefly luciferase, luminescence counter-screen
Hits are given with their value; - = inactive; ? = inconclusive; . = not tested or not shown; [ ] = remark or other dose. The call rests on the fitted dose curve; in most records, active means well fitted curve in the direction sought with a large enough effect; inconclusive means small, poorly fitted or top-dose-only effect, or another doubt; inactive means no such curve, though single readings can be large; an effect the other way counts as inactive or inconclusive.

SMILES	FLuc counter	NPC1 prom act	Rab9 promoter act	ELG1 genotox	ELG1 DNA repair	SMN2 splice up	others
C=C[C@@H]1CN2CC[C@H]1CC2[C@H](O)c1ccnc2ccccc12 (some centres not stated)	.	.	.	.	.	-[9.22 µM]
CCCSc1ccc2nc(NC(=O)OC)[nH]c2c1	3.01µM	-	-	-	?	?	Cell viab unstim=-
CCN(CC)C(=O)c1ccc(NC(=O)c2cn(-c3ccccc3)nc2-c2ccc(OC)cc2)cc1	-	-	-	-	13µM	.
c1ccc2c(c1)CCCC2	.	.	.	.	.	-
C[C@@H]1CC([C@H](O)CC2CC(=O)NC(=O)C2)C(=O)[C@@H](C)C1 (some centres not stated)	.	.	.	.	.	-
CN1C(=O)C(=Cc2c(OCc3cnc(Cl)s3)ccc3ccccc23)C(=O)N(C)C1=O	19µM	-	?	?	-	-
Nc1nc(N)c(Cn2ccnc2)c(=O)[nH]1	.	.	.	.	.	-[9.22 µM]
Nc1c(C(=O)Nc2ccc(Cl)cc2)sc2nc3c(cc12)N1CCC3CC1	-	.	.	.	.	-
CCOC(=O)c1c(C)n(Cc2ccccc2)c2ccc(OCC(O)Cn3nc(C)cc3C)cc12 (configuration not stated)	-	-	-	-	20.6µM	-
CCCCCn1c(=O)c(C(=O)Nc2nc3ccccc3[nH]2)c(O)c2ccccc21	-	-	-	-	?	.
COc1ccccc1OP(=O)(Nc1cccnc1)Oc1ccccc1OC	-	-	-	-	2.31µM	-	ELG1 Luc conf=11.2µM;ELG1-Luc MMS=7.91µM;ELG1 5-FU=-;ELG1 MMS viab=-;Cell viab unstim=?
Cc1ccc(C(=O)Nc2nc3ccccc3[nH]2)cc1	0.0953µM	0.562µM	0.631µM	?	?	.
CNC(=O)Oc1ccccc1OC(C)C	.	.	.	.	.	-
Clc1ccc(C(c2ccccc2Cl)C(Cl)(Cl)Cl)cc1 (configuration not stated)	.	.	.	.	.	-
CCCCCC1C(=O)O[C@H](C)[C@@H](NC(=O)c2cccc(NC=O)c2O)C(=O)OC(C)C1OC(=O)CC(C)C (some centres not stated)	.	.	.	.	.	-	ELG1 FLuc counter=-;ELG1 Luc conf=-;ELG1-Luc MMS=0.0141µM;ELG1 5-FU=-;ELG1 MMS viab=0.0141µM;Cell viab unstim=?;FLuc enzyme=-
CN(C)C(=O)Oc1ccnc2cc(Cl)ccc12	-	-	-	-	?	?
COc1ccc(-c2n[nH]c(=S)n2-c2ccc3c(c2)OCCO3)cc1OC	12µM	-	-	?	?	.
COc1cc(/C=C(/C)[N+](=O)[O-])ccc1OCc1ccccc1Cl	13.5µM	-	-	-	?	-
